From the supplement of paper PMC10849652
About 7,900 targets were measured; listed, in parts, are those with a hit and a random draw of the rest. About 0.6% of all pairs of compound and target were hits. A number with no mark means an inactive call.

Tests used:
Assay in all cases: log2 fold change, soluble protein after heating vs DMSO (PISA); higher = thermal stabilisation; K562 cells, 10 uM, 30 min; active = over 0.2 and 3.5 SD of the protein, either way, in both replicates (recomputed)
[1] = compound: CC1=C(C=C(C=C1)NC(=O)C2=CC(=CC=C2)C(C)(C)C#N)NC3=CC4=C(C=C3)N=CN(C4=O)C
Procedure, shortened: (§1)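 K562 cells (2×10^6 cells/mL) were treated with 10 μM compound for 30 min, and aliquots were heated for 3 min over 48°C-58°C. Pooled aliquots were extracted in PBS with 0.5% NP-40 at 4°C, and the supernatant after 21,000xg for 90 min was measured by TMTpro 16plex LC-MS/MS with channel sums equalised. Reported thermal stability, relative to control samples and from duplicates, is a log2 fold change.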

[2] = compound: CC1=C(C=C(C=C1)NC(=O)C2=CC(=CC=C2)N(C)C)NC(=O)C3=CC=C(C=C3)O
Procedure, shortened: as §1

[3] = compound: CC1=CC=C(C=C1)SC2=C3C=C(SC3=CN=C2)C(=O)N
Procedure, shortened: as §1

[4] = compound: CC1=NC(=CC=C1)C2=C(N=C(N2)C(C)(C)C)C3=CC4=NC=CN=C4C=C3
Procedure, shortened: as §1

Nexturastat A = compound: CCCCN(Cc1ccc(C(=O)NO)cc1)C(=O)Nc1ccccc1 [Nexturastat A]
Procedure, shortened: as §1

vemurafenib = compound: CCCS(=O)(=O)Nc1ccc(F)c(C(=O)c2c[nH]c3ncc(-c4ccc(Cl)cc4)cc23)c1F [vemurafenib]
Procedure, shortened: as §1

[5] = compound: CCCS(=O)(=O)Nc1ccc(F)c(C(=O)c2c[nH]c3ncc(Cl)cc23)c1F
Procedure, shortened: as §1

[6] = compound: CCCc1cc(C)[nH]c(=O)c1CNC(=O)c1cc(-c2ccnc(N3CCN(C)CC3)c2)cc2c1cnn2C(C)C
Procedure, shortened: as §1

givinostat = compound: CCN(CC)Cc1ccc2cc(COC(=O)Nc3ccc(C(=O)NO)cc3)ccc2c1 [givinostat]
Procedure, shortened: as §1

barasertib = compound: CCN(CCCOc1ccc2c(Nc3cc(CC(=O)Nc4cccc(F)c4)[nH]n3)ncnc2c1)CCOP(=O)(O)O [barasertib]
Procedure, shortened: as §1

[7] = compound: CC[C@@H]1C(=O)N(C)c2cnc(Nc3ccc(C(=O)NC4CCN(C)CC4)cc3OC)nc2N1C1CCCC1
Procedure, shortened: as §1

volasertib = compound: CC[C@@H]1C(=O)N(C)c2cnc(Nc3ccc(C(=O)N[C@H]4CC[C@H](N5CCN(CC6CC6)CC5)CC4)cc3OC)nc2N1C(C)C [volasertib]
Procedure, shortened: as §1

[8] = compound: CC[C@H](C)N1C=C(C2=C(C=C(C=C21)C3=CN=C(C=C3)N4CCNCC4)C(=O)NCC5=C(C=C(NC5=O)C)C)C
Procedure, shortened: as §1

epoxomicin = compound: CC[C@H](C)[C@@H](C(=O)N[C@@H]([C@@H](C)O)C(=O)N[C@@H](CC(C)C)C(=O)[C@]1(CO1)C)NC(=O)[C@H]([C@@H](C)CC)N(C)C(=O)C [epoxomicin]
Procedure, shortened: as §1

[9] = compound: CCn1c(C(=O)N(C2CC2)C2CC2)cc2c3c(ncn3C)c(Nc3cc(C)n(C)n3)nc21
Procedure, shortened: as §1

[10] = compound: CCn1cc(-c2ccnc3[nH]c(-c4cccc(CN(C)C)c4)cc23)c(-c2ccc(NC(=O)N(C)C)cc2)n1
Procedure, shortened: as §1

[11] = compound: CN(C)CC(=O)Nc1ccc2[nH]c(=O)c3ccccc3c2c1
Procedure, shortened: as §1

rosiglitazone = compound: CN(CCOC1=CC=C(C=C1)C[C@H]2C(=O)NC(=O)S2)C3=CC=CC=N3 (racemic) [rosiglitazone]
Procedure, shortened: as §1

[12] = compound: CN1C2=C(C3=C1C(=O)N(N=C3)CC4=CC(=CC=C4)N)SC(=C2)S(=O)C
Procedure, shortened: as §1

[13] = compound: CN1CCC(CNc2ccc3ncc(-c4cccc(OC(F)(F)F)c4)n3n2)CC1
Procedure, shortened: as §1

UniProt O95926, sequence (O95926 whole entry, looked up): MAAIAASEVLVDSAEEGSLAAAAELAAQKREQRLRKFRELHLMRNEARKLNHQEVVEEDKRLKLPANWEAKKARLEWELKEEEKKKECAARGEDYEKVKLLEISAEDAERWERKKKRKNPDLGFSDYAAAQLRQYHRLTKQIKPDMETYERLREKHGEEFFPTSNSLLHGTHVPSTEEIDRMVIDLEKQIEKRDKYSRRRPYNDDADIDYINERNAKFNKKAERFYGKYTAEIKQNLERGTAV
UniProt Q92609, sequence (Q92609 whole entry, looked up): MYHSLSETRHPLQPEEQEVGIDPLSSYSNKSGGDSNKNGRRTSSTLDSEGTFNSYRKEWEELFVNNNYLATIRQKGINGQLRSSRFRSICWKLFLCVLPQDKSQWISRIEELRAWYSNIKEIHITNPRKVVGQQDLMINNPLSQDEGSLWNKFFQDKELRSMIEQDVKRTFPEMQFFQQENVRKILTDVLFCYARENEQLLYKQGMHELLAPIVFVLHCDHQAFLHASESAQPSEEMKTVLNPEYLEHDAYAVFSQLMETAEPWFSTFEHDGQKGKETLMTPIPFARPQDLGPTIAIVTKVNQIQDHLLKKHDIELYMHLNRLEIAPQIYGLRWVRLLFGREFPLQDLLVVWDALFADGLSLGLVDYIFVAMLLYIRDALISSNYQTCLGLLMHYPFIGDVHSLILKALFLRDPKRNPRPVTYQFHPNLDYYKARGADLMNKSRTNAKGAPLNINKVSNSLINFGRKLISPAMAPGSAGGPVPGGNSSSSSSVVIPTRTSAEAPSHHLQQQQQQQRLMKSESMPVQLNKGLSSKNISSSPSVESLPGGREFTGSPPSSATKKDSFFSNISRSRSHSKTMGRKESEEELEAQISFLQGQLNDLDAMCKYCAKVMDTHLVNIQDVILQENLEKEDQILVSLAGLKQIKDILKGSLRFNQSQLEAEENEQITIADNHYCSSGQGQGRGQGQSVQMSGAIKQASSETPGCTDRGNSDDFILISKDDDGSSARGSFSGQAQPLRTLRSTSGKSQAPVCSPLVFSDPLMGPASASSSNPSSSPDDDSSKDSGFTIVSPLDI
UniProt Q05519, sequence (Q05519 whole entry, looked up): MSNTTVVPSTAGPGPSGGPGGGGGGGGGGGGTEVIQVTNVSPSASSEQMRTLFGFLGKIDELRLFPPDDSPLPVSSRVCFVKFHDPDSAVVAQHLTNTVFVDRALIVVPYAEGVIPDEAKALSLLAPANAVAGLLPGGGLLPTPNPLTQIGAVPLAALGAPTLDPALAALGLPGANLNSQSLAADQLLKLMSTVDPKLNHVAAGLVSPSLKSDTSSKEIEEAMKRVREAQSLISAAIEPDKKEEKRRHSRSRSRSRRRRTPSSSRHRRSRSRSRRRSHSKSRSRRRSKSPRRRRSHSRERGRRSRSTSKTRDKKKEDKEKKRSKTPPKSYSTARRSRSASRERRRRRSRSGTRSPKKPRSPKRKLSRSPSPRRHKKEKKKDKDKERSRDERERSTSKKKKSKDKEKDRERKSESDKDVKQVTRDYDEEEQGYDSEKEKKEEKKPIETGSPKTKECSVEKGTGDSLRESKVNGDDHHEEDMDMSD
UniProt Q9UH99, sequence (Q9UH99 whole entry, looked up): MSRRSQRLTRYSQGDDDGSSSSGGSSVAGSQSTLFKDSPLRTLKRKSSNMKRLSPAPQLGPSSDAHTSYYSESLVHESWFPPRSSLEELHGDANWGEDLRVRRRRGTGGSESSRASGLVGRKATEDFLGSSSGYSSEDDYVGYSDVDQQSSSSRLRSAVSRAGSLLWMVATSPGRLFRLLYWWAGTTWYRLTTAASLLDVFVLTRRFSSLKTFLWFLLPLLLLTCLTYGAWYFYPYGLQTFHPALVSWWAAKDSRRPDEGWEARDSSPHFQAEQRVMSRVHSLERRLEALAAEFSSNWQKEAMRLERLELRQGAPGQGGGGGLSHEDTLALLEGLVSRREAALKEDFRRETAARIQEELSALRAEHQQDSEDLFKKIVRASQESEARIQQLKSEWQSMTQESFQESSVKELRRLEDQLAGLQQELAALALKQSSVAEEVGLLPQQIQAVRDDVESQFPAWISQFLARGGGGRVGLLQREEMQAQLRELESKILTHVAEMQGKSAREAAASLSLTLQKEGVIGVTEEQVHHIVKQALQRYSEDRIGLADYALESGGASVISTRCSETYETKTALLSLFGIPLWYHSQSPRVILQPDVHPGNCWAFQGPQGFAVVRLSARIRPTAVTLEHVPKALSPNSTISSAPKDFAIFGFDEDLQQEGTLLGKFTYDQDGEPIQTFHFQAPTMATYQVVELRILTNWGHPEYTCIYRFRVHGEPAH
UniProt Q658P3, sequence (Q658P3 whole entry, looked up): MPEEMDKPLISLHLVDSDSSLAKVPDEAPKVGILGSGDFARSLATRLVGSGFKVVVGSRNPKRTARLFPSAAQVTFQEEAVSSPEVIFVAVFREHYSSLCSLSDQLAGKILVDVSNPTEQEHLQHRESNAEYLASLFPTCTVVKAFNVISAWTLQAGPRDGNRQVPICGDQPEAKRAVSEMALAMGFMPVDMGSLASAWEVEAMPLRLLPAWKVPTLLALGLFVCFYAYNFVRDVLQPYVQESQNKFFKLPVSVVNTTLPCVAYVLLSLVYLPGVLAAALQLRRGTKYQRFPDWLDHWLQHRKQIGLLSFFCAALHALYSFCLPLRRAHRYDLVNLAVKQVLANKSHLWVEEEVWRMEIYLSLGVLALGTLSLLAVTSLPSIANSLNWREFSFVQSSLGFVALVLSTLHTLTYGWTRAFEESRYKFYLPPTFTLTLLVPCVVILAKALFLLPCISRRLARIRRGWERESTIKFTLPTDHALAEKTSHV
UniProt P35610, sequence (P35610 whole entry, looked up): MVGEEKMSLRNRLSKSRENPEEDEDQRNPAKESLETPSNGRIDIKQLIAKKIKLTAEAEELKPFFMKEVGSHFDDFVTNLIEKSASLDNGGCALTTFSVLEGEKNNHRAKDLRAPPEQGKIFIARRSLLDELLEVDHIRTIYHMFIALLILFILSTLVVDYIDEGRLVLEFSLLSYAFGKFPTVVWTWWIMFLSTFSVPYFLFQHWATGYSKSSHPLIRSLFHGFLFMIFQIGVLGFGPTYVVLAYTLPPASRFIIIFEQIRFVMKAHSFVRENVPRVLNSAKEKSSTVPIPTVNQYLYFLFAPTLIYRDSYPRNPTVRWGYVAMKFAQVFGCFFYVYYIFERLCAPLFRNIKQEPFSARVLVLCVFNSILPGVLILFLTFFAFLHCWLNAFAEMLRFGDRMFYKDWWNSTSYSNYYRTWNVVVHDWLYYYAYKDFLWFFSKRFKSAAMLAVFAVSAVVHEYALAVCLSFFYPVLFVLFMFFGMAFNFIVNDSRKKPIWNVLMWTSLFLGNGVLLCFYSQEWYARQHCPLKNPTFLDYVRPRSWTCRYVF
UniProt O75663, sequence (O75663 whole entry, looked up): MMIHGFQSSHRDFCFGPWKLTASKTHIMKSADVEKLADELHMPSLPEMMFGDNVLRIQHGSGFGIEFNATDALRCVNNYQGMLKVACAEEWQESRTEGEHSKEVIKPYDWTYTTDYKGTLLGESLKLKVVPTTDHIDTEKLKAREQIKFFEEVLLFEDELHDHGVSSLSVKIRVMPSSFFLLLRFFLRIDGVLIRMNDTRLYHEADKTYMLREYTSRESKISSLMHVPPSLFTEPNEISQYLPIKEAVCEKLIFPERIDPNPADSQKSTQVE

Target	log2 fold change [1]	log2 fold change [2]	log2 fold change [3]	log2 fold change [4]	log2 fold change (Nexturastat A)	log2 fold change (vemurafenib)	log2 fold change [5]	log2 fold change [6]	log2 fold change (givinostat)	log2 fold change (barasertib)	log2 fold change [7]	log2 fold change (volasertib)	log2 fold change [8]	log2 fold change (epoxomicin)	log2 fold change [9]	log2 fold change [10]	log2 fold change [11]	log2 fold change (rosiglitazone)	log2 fold change [12]	log2 fold change [13]
SRSF11 (UniProt Q05519)	-0.029	-0.058	0.009	0.032	-0.022	0.007	0.087	0.053	0.059	0.023	-0.088	-0.311 (active)	0.074	0.047	-0.022	-0.072	0.02	0.006	-0.018	0.128
SYF2 (UniProt O95926)	0.03	0.049	-0.063	-0.133	-0.015	-0.071	-0.134	-0.008	0.031	-0.083	0.196	0.174	-0.096	0.129	-0.01	0.068	-0.044	-0.017	0.039	0.187
TIPRL (UniProt O75663)	0.011	-0.017	0.007	0.013	-0.05	0.022	0.046	0.02	0.032	-0.007	-0.061	-0.23 (active)	0.072	0.025	-0.012	-0.057	0.032	0.085	0.021	-0.214
TBC1D5 isoform 2 (UniProt Q92609)	-0.051	-0.048	-0.013	0.018	0.01	0.048	0.112	-0.033	0.049	0.022	-0.397 (active)	-0.854 (active)	0.113	0.069	-0.076	-0.016	0.039	0.022	0.021	-0.375 (active)
STK39 (UniProt Q9UEW8)	-0.049	0.006	-0.016	0.033	0.018	0.015	0.032	0.053	0.033	0.033	-0.062	-0.139	0.023	0.054	-0.055	-0.036	-0.011	0.049	0.005	-0.25 (active)
SOAT1 (UniProt P35610)	0.259	-0.044	0.038	-0.03	0.002	-0.036	-0.015	-0.137	0.152	0.001	-0.017	0.053	-0.094	0.029	0.009	0.013	-0.04	-0.016	-0.051	-0.09
STEAP3 isoform 2 (UniProt Q658P3)	-0.009	0.015	0.008	-0.003	-0.05	-0.027	0.007	-0.025	0.005	-0.004	0.036	-0.013	-0.023	0.01	0.028	-0.084	0.002	0.021	0.041	-0.096
SUN2 (UniProt Q9UH99)	0.023	0.001	-0.017	-0.025	0.005	-0.026	0.015	0.013	0.005	-0.012	0.016	-0.064	0.01	0.045	0.006	-0.032	-0.012	0.033	0.015	0.057
